# Source: PubChem BioAssay AID1159580 (chemical genetic matrix, 2015)
# Several values for one entry are separate records, joined by “and”; a condition that tells them apart may be missing. Identical values can stand only once. Screen size: about 5,500 compounds; about 2,000 (36%) were called active. Roughly 18% stayed inconclusive and do not appear here. Cut-off read from the data, not from the text of the source: active = normalized growth mostly below about 0.91 (no sharp cut-off); inconclusive = no clear call, values can overlap the other calls; inactive = mostly above about 0.92. This is one part of the list.
# Assay: chemical genetic growth profiling, strain panel (AID 1159580);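 note: tested at 20 µM; growth read once vehicle control cultures reached saturation at 30 °C; 1 = growth at the plate median or of vehicle wells; lower values mean less growth of the strain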
# Settings: S. cerevisiae deletion strains, growth OD
compound,measurement,setting,value
CCC(=O)O[C@H]1CCC2C3CCC4=CC(=O)CC[C@]4(C)C3CC[C@@]21C (some centres not stated),normalized growth,"locus YAL013W, strain DEP1, stronger effect = lower value",0.792 (active)
same,normalized growth,"locus YAL021C, strain ccr4, stronger effect = lower value",0.979 (inactive)
same,normalized growth,"locus YAL026C, strain drs2, stronger effect = lower value",0.959 (inactive)
same,normalized growth,"locus YAL030W, strain snc1, stronger effect = lower value",0.924 (active)
same,normalized growth,"locus YBL061C, strain skt5, stronger effect = lower value",0.866 (active)
same,normalized growth,"locus YBR009C, strain hhf1, stronger effect = lower value",0.883 (active)
same,normalized growth,"locus YBR021W, strain FUR4, stronger effect = lower value",0.782 (active)
same,normalized growth,"locus YBR023C, strain chs3, stronger effect = lower value",0.868 (active)
same,normalized growth,"locus YBR171W, strain sec66, stronger effect = lower value",0.925 (inactive)
same,normalized growth,"locus YBR229C, strain ROT2, stronger effect = lower value",0.969 (inactive)
same,normalized growth,"locus YBR231C, strain swc5, stronger effect = lower value",0.952 (inactive)
same,normalized growth,"locus YBR279W, strain paf1, stronger effect = lower value",0.959 (inactive)
same,normalized growth,"locus YCL011C, strain gbp2, stronger effect = lower value",0.843 (active)
same,normalized growth,"locus YCL016C, strain dcc1, stronger effect = lower value",0.905 (active)
same,normalized growth,"locus YCL029C, strain bik1, stronger effect = lower value",0.857 (active)
same,normalized growth,"locus YCL069W, strain vba3, stronger effect = lower value",0.962 (inactive)
same,normalized growth,"locus YCR088W, strain abp1, stronger effect = lower value",0.957 (inactive)
same,normalized growth,"locus YDL005C, strain med2, stronger effect = lower value",0.949 (inactive)
same,normalized growth,"locus YDL035C, strain GPR1, stronger effect = lower value",0.892 (inactive)
same,normalized growth,"locus YDL040C, strain nat1, stronger effect = lower value",0.946 (inactive)
same,normalized growth,"locus YDL074C, strain BRE1, stronger effect = lower value",0.76 (active)
same,normalized growth,"locus YDL101C, strain DUN1, stronger effect = lower value",0.95 (inactive)
same,normalized growth,"locus YDL185W, strain tfp1, stronger effect = lower value",1 (inactive)
same,normalized growth,"locus YDL192W, strain arf1, stronger effect = lower value",0.985 (inactive)
same,normalized growth,"locus YDR001C, strain nth1, stronger effect = lower value",0.962 (inactive)
same,normalized growth,"locus YDR069C, strain doa4, stronger effect = lower value",0.924 (inactive)
same,normalized growth,"locus YDR101C, strain arx1, stronger effect = lower value",0.957 (inactive)
same,normalized growth,"locus YDR137W, strain rgp1, stronger effect = lower value",0.689 (active)
same,normalized growth,"locus YDR159W, strain sac3, stronger effect = lower value",0.796 (active)
same,normalized growth,"locus YDR162C, strain NBP2, stronger effect = lower value",0.808 (active)
same,normalized growth,"locus YDR195W, strain ref2",0.993 (inactive)
same,normalized growth,"locus YDR297W, strain sur2, stronger effect = lower value",0.968 (inactive)
same,normalized growth,"locus YDR318W, strain mcm21, stronger effect = lower value",0.901 (active)
same,normalized growth,"locus YDR334W, strain swr1, stronger effect = lower value",0.952 (inactive)
same,normalized growth,"locus YDR335W, strain msn5, stronger effect = lower value",0.934 (inactive)
same,normalized growth,"locus YDR388W, stronger effect = lower value",0.981 (inactive)
same,normalized growth,"locus YDR392W, strain spt3, stronger effect = lower value",0.213 (active)
same,normalized growth,"locus YDR502C, strain sam2, stronger effect = lower value",0.919 (active)
same,normalized growth,"locus YEL003W, strain gim4, stronger effect = lower value",0.943 (inactive)
same,normalized growth,"locus YEL037C, strain rad23, stronger effect = lower value",0.96 (inactive)
same,normalized growth,"locus YEL061C, strain CIN8 (second series), stronger effect = lower value",0.968 (inactive)
same,normalized growth,"locus YEL061C, strain CIN8, stronger effect = lower value",0.933 (inactive)
same,normalized growth,"locus YER015W, strain faa2, stronger effect = lower value",0.954 (inactive)
same,normalized growth,"locus YER016W, strain bim1, stronger effect = lower value",0.879 (active)
same,normalized growth,"locus YER110C, stronger effect = lower value",0.998 (inactive)
same,normalized growth,"locus YER111C, strain swi4, stronger effect = lower value",0.928 (inactive)
same,normalized growth,"locus YER155C, strain BEM2 (second series), stronger effect = lower value",0.777 (active)
same,normalized growth,"locus YER155C, strain BEM2, stronger effect = lower value",0.873 (active)
same,normalized growth,"locus YER167W, strain BCK2, stronger effect = lower value",0.909 (inactive)
same,normalized growth,"locus YFR010W, strain ubp6, stronger effect = lower value",0.992 (inactive)
same,normalized growth,"locus YGL078C, strain dbp3, stronger effect = lower value",0.984 (inactive)
same,normalized growth,"locus YGL086W, strain mad1, stronger effect = lower value",0.873 (active)
same,normalized growth,"locus YGL167C, strain pmr1, stronger effect = lower value",0.928 (inactive)
same,normalized growth,"locus YGL173C, strain kem1, stronger effect = lower value",0.887 (active)
same,normalized growth,"locus YGL227W, strain vid30, stronger effect = lower value",0.949 (inactive)
same,normalized growth,"locus YGL240W, strain doc1, stronger effect = lower value",0.928 (inactive)
same,normalized growth,"locus YGL248W, strain PDE1, stronger effect = lower value",0.916 (inactive)
same,normalized growth,"locus YGL253W, strain hxk2, stronger effect = lower value",0.872 (active)
same,normalized growth,"locus YGR135W, strain pre9, stronger effect = lower value",0.969 (inactive)
same,normalized growth,"locus YGR229C, strain SMI1, stronger effect = lower value",0.821 (inactive)
same,normalized growth,"locus YGR252W, strain gcn5, stronger effect = lower value",0.872 (inactive)
same,normalized growth,"locus YHR013C, strain ard1, stronger effect = lower value",1.02 (inactive)
same,normalized growth,"locus YHR027C, strain rpn1, stronger effect = lower value",0.967 (inactive)
same,normalized growth,"locus YHR030C, strain SLT2, stronger effect = lower value",0.889 (active) and 0.906 (inactive)
same,normalized growth,"locus YHR079C, strain IRE1 (second series), stronger effect = lower value",0.981 (inactive)
same,normalized growth,"locus YHR079C, strain IRE1, stronger effect = lower value",0.896 (inactive)
same,normalized growth,"locus YHR094C, strain hxt1, stronger effect = lower value",0.982 (inactive)
same,normalized growth,"locus YHR129C, strain ARP1, stronger effect = lower value",0.943 (inactive)
same,normalized growth,"locus YHR142W, strain chs7, stronger effect = lower value",0.737 (active)
same,normalized growth,"locus YHR200W, strain rpn10, stronger effect = lower value",0.943 (inactive)
same,normalized growth,"locus YIL066C, strain RNR3, stronger effect = lower value",0.878 (inactive)
same,normalized growth,"locus YIL073C, strain SPO22, stronger effect = lower value",0.807 (inactive)
same,normalized growth,"locus YIL125W, strain kgd1, stronger effect = lower value",0.975 (inactive)
same,normalized growth,"locus YIR030C, strain dcg1, stronger effect = lower value",0.991 (inactive)
same,normalized growth,"locus YJL092W, strain hpr5, stronger effect = lower value",0.929 (inactive)
same,normalized growth,"locus YJL095W, strain BCK1 (second series), stronger effect = lower value",0.77 (active)
same,normalized growth,"locus YJL095W, strain BCK1, stronger effect = lower value",0.724 (active) and 0.95 (inactive)
same,normalized growth,"locus YJL115W, strain asf1, stronger effect = lower value",0.945 (inactive)
same,normalized growth,"locus YJL129C, strain trk1, stronger effect = lower value",0.781 (active)
same,normalized growth,"locus YJL134W, strain LCB3, stronger effect = lower value",0.978 (inactive)
same,normalized growth,"locus YJL154C, strain vps35, stronger effect = lower value",0.943 (inactive)
same,normalized growth,"locus YJL164C, strain tpk1, stronger effect = lower value",0.893 (active)
same,normalized growth,"locus YJL166W, strain qcr8, stronger effect = lower value",0.865 (active)
same,normalized growth,"locus YJL168C, strain set2, stronger effect = lower value",0.983 (inactive)
same,normalized growth,"locus YJL187C, strain SWE1 (second series), stronger effect = lower value",0.951 (inactive)
same,normalized growth,"locus YJL187C, strain SWE1, stronger effect = lower value",0.907 (active)
same,normalized growth,"locus YJR043C, strain POL32, stronger effect = lower value",0.928 (inactive)
